Read-out in test [1]: Cyclin D1 (CCND1), CCND1 (gene 595)
Briefly: LTEA_HepaRG_CCND1: Life Technologies and Expression Analysis (LTEA) Assay for Cyclin D1 (CCND1) using HepaRG (AID 2283451).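 As to AC50: differentiated human HepaRG liver cells in serum-free induction medium.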 As to conditions: mRNA level, 48 h; actives raise or lower the signal. The method, boiled down:
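qRT-PCR (Fluidigm 96.96 array) read-out of transcript level, housekeeping-normalized (ACTB/GAPDH/POLR2A). HepaRG cells, 48 h chemical exposure, 8-point half-log series from 100 uM, 0.5% DMSO vehicle; gain or loss relative to DMSO baseline.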

Read-out in test [2]: catalase (CAT), CAT (gene 847)
Briefly: LTEA_HepaRG_CAT: Life Technologies and Expression Analysis (LTEA) Assay for catalase (CAT) using HepaRG (AID 2283452). As to conditions: mRNA level, 48 h; actives raise or lower the signal. Summed up: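 Differentiated HepaRG cells in serum-free induction medium were dosed 48 h in duplicate, eight half-log concentrations from 100 uM in 0.5% DMSO. Transcript measured by TaqMan qRT-PCR, normalised to ACTB/GAPDH/POLR2A, fitted bidirectionally against DMSO.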

Read-out in test [3]: flavin-containing dimethylaniline monooxygenases 3 (FMO3), FMO3 (gene 2328)
Briefly: LTEA_HepaRG_FMO3: Life Technologies and Expression Analysis (LTEA) Assay for flavin-containing dimethylaniline monooxygenases 3 (FMO3) using HepaRG (AID 2283453).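 As to AC50: differentiated human HepaRG liver cells in serum-free induction medium.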 As to conditions: mRNA level, 48 h; actives raise or lower the signal. The method, boiled down:
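FMO3 transcript quantified by TaqMan qRT-PCR against three housekeeping genes after 48 h chemical exposure of HepaRG cells. Eight-point half-log series, top 100 uM, 0.5% DMSO vehicle; phenobarbital 1mM induction control; up- or down-regulation fitted.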

Read-out in test [4]: Cytochrome P450 (CYP1A1), CYP1A1 (gene 1543)
The experiment in a line: LTEA_HepaRG_CYP1A1: Life Technologies and Expression Analysis (LTEA) Assay for Cytochrome P450 (CYP1A1) using HepaRG (AID 2283454). The following applies: mRNA level, 48 h; actives raise or lower the signal. Summed up: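 qRT-PCR read-out: CYP1A1 transcript normalized to three housekeeping genes, fitted bidirectionally against 0.5% DMSO vehicle baseline. Human HepaRG cells, 48 h chemical exposure, 8-point half-log series topping at 100 uM.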

Read-out in test [5]: CFLAR gene, CFLAR (gene 8837)
Briefly: LTEA_HepaRG_CFLAR: Life Technologies and Expression Analysis (LTEA) Assay for CFLAR gene using HepaRG (AID 2283455). As to conditions: mRNA level, 48 h; actives raise or lower the signal. The method, boiled down: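 Gain- or loss-of-signal changes in CFLAR transcript were fitted bidirectionally relative to 0.5% DMSO. Cells (HepaRG, duplicate wells) were dosed for 48 h across eight half-log concentrations topping at 100 uM; quantitation by TaqMan qRT-PCR.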

Read-out in test [6]: Forkhead box O1 (FOXO1), FOXO1 (gene 2308)
The experiment in a line: LTEA_HepaRG_FOXO1: Life Technologies and Expression Analysis (LTEA) Assay for Forkhead box O1 (FOXO1) using HepaRG (AID 2283456). The following applies: mRNA level, 48 h; actives raise or lower the signal. The method, boiled down: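 Using one lot of HepaRG hepatic cells kept in 0.5% DMSO, the team applied test chemicals in duplicate, half-log dilutions from 100 uM, for 48 h. Expression, normalised to ACTB/GAPDH/POLR2A, was compared with vehicle in either direction.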

Read-out in test [7]: Forkhead box O3 (FOXO3), FOXO3 (gene 2309)
The experiment in a line: LTEA_HepaRG_FOXO3: Life Technologies and Expression Analysis (LTEA) Assay for Forkhead box O3 (FOXO3) using HepaRG (AID 2283459). The following applies: mRNA level, 48 h; actives raise or lower the signal. Summed up: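 Gene-expression endpoint: FOXO3 transcript level by qRT-PCR in HepaRG cultures treated 48 h with chemicals up to 100 uM (half-log, 0.5% DMSO vehicle).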

Read-out in test [8]: growth arrest and DNA damage 45 (GADD45B), GADD45B (gene 4616)
The experiment in a line: LTEA_HepaRG_GADD45B: Life Technologies and Expression Analysis (LTEA) Assay for growth arrest and DNA damage 45 (GADD45B) using HepaRG (AID 2283461). The following applies: mRNA level, 48 h; actives raise or lower the signal. The method, boiled down:
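qRT-PCR read-out (Fluidigm TaqMan, housekeeping-normalized) of mRNA change in human HepaRG cells after 48 h chemical exposure; 8-point curve, top 100 uM, half-log steps, 0.5% DMSO vehicle; gain or loss fitted relative to DMSO baseline.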

Read-out in test [9]: ABC Transporter (ABCC3), ABCC3 (gene 8714)
The experiment in a line: LTEA_HepaRG_ABCC3: Life Technologies and Expression Analysis (LTEA) Assay for ABC Transporter (ABCC3) using HepaRG (AID 2283462). As to conditions: mRNA level, 48 h; actives raise or lower the signal. The method, boiled down:
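qRT-PCR read-out of ABCC3 transcript, normalized to three housekeeping genes (ACTB, GAPDH, POLR2A), after 48 h chemical exposure of human HepaRG cells. Eight half-log concentrations, highest 100 uM, in 0.5% DMSO; gain or loss fitted relative to DMSO baseline.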

Read-out in test [10]: ABC Transporter (ABCB11), ABCB11 (gene 8647)
Briefly: LTEA_HepaRG_ABCB11: Life Technologies and Expression Analysis (LTEA) Assay for ABC Transporter (ABCB11) using HepaRG (AID 2283463). The following applies: mRNA level, 48 h; actives raise or lower the signal. Summed up:
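Using HepaRG cultures held in 0.5% DMSO, chemicals were tested at half-log dilutions from 100 uM for 48 h. Induction or suppression of ABCB11 mRNA, normalized to ACTB, GAPDH and POLR2A, was fitted bidirectionally against vehicle.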

Read-out in test [11]: ABC Transporter (ABCC2), ABCC2 (gene 1244)
Briefly: LTEA_HepaRG_ABCC2: Life Technologies and Expression Analysis (LTEA) Assay for ABC Transporter (ABCC2) using HepaRG (AID 2283464). As to conditions: mRNA level, 48 h; actives raise or lower the signal. The method, boiled down: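 qRT-PCR (TaqMan, Fluidigm array) read-out of ABCC2 mRNA, normalized to three housekeeping genes. Differentiated HepaRG cells were treated 48 h in serum-free induction medium with 8-point half-log series from 100 uM in 0.5% DMSO; curves fitted bidirectionally relative to DMSO.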

Read-out in test [12]: Broad substrate specificity ATP-binding cassette transporter ABCG2 (Homo sapiens) (UniProt Q9UNQ0)
The experiment in a line: LTEA_HepaRG_ABCG2: Life Technologies and Expression Analysis (LTEA) Assay for ABC Transporter (ABCG2) using HepaRG (AID 2283465). As to conditions: mRNA level, 48 h; actives raise or lower the signal. The method, boiled down:
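Gene expression of ABCG2 in HepaRG liver cells is quantified by qRT-PCR following 48 h exposure across an eight-point series topping at 100 uM. Values come from bidirectional fitting relative to DMSO vehicle.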

Read-out in test [13]: ATP-citrate lyase (ACLY), ACLY (gene 47)
Briefly: LTEA_HepaRG_ACLY: Life Technologies and Expression Analysis (LTEA) Assay for ATP-citrate lyase (ACLY) using HepaRG (AID 2283466). As to conditions: mRNA level, 48 h; actives raise or lower the signal. Summed up:
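ACLY expression changes in human HepaRG liver cells are quantified by qRT-PCR after 48 h exposure to test chemicals (maximum 100 uM, half-log steps). Values are fitted in both directions relative to 0.5% DMSO vehicle.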

Read-out in test [14]: Peroxisomal acyl-coenzyme A oxidase 1 (ACOX1) gene, ACOX1 (gene 51)
The experiment in a line: LTEA_HepaRG_ACOX1: Life Technologies and Expression Analysis (LTEA) Assay for Peroxisomal acyl-coenzyme A oxidase 1 (ACOX1) gene using HepaRG (AID 2283467). As to conditions: mRNA level, 48 h; actives raise or lower the signal. The method, boiled down:
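Human HepaRG hepatic cultures, 48 h treatment with test chemicals up to 100 uM. ACOX1 expression read by qRT-PCR relative to 0.5% DMSO vehicle.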

Read-out in test [15]: Alkaline Phosphatase, Placental (ALPP) gene, ALPP (gene 250)
Briefly: LTEA_HepaRG_ALPP: Life Technologies and Expression Analysis (LTEA) Assay for Alkaline Phosphatase, Placental (ALPP) gene using HepaRG (AID 2283468).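 As to AC50: differentiated human HepaRG liver cells in serum-free induction medium.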 As to conditions: mRNA level, 48 h; actives raise or lower the signal. Summed up:
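qRT-PCR readout of ALPP mRNA (Fluidigm TaqMan), normalized to ACTB/GAPDH/POLR2A, after 48 h chemical exposure of HepaRG cells; 8-point half-log series, top 100 uM, 0.5% DMSO vehicle. Bidirectional curve fit versus DMSO baseline.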

Read-out in test [16]: Bcl-2 (BAD) gene, BAD (gene 572)
Briefly: LTEA_HepaRG_BAD: Life Technologies and Expression Analysis (LTEA) Assay for Bcl-2 (BAD) gene using HepaRG (AID 2283469). As to conditions: mRNA level, 48 h; actives raise or lower the signal. The method, boiled down: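 Activity values reflect up- or down-regulation of BAD mRNA in human HepaRG hepatic cells treated 48 h in serum-free medium, with eight-point half-log dosing capped at 100 uM and 0.5% DMSO vehicle.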

Read-out in test [17]: Bcl-2 (BAX) gene, BAX (gene 581)
The experiment in a line: LTEA_HepaRG_BAX: Life Technologies and Expression Analysis (LTEA) Assay for Bcl-2 (BAX) gene using HepaRG (AID 2283470). As to conditions: mRNA level, 48 h; actives raise or lower the signal. The method, boiled down: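 Gene expression measured by Fluidigm qRT-PCR with three housekeeping genes for normalisation. HepaRG cells, plated 48 h beforehand, treated 48 h at up to 100 uM (8-point, half-log) in 0.5% DMSO. Bidirectional fitting versus DMSO.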

Test [18] can be described thus: CEETOX_H295R_TESTO: CeeTox H295R High-throughput Steroidogenesis Assay for Testosterone (TESTO) (AID 2283457).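 As to AC50: cells exposed to chemicals for 48 h before medium collection.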 The following applies: actives raise or lower the signal. Summed up: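 Readout: testosterone quantified by HPLC-MS/MS (C18, ESI positive) after MTBE liquid-liquid extraction of culture medium. Cells were H295R, 48 h chemical exposure per OECD 456 with modifications. Gain or loss of signal fitted relative to DMSO.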

Read-out in test [19]: ABC Transporter (ABCB1), ABCB1 (gene 5243)
The experiment in a line: LTEA_HepaRG_ABCB1: Life Technologies and Expression Analysis (LTEA) Assay for ABC Transporter (ABCB1) using HepaRG (AID 2283460). The following applies: mRNA level, 48 h; actives raise or lower the signal. Summed up: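 Human liver HepaRG line treated 48 h with up to 100 uM compound (eight half-log points, 0.5% DMSO); ABCB1 mRNA change fitted bidirectionally against DMSO controls.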

Read-out in test [20]: growth arrest and DNA damage 45 (GADD45A), GADD45A (gene 1647)
The experiment in a line: LTEA_HepaRG_GADD45A: Life Technologies and Expression Analysis (LTEA) Assay for growth arrest and DNA damage 45 (GADD45A) using HepaRG (AID 2283458). As to conditions: mRNA level, 48 h; actives raise or lower the signal. The method, boiled down: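 GADD45A expression was measured by TaqMan qRT-PCR against three housekeeping genes (ACTB, GAPDH, POLR2A) after 48 h treatment of HepaRG cells. Eight-point half-log series up to 100 uM in 0.5% DMSO, run in duplicate.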

Structures are written as SMILES. The source made the active and inactive calls. The calls were made as follows: active = hit-call score of the fitted dose curve at least 0.9, where 1 is the maximum; inactive = score below 0.9.

Chain of Broad substrate specificity ATP-binding cassette transporter ABCG2 (Homo sapiens) (Q9UNQ0 whole entry, looked up): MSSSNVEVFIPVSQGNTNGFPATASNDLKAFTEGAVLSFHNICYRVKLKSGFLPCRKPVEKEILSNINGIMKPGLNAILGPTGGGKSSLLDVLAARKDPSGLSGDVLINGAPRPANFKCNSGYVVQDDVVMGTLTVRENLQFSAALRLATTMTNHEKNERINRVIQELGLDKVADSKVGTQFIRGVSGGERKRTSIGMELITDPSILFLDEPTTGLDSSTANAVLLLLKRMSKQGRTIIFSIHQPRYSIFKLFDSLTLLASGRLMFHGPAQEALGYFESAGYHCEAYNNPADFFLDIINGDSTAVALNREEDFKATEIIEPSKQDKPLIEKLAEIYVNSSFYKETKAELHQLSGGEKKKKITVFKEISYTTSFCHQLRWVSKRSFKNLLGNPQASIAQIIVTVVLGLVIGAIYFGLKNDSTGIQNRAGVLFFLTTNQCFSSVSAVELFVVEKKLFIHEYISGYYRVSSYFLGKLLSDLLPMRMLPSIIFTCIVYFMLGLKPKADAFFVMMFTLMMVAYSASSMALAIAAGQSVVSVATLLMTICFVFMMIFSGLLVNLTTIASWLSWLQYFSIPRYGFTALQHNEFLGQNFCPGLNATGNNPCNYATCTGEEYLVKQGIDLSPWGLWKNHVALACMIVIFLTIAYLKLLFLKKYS

`O=Cc1ccco1`: the molecule was classed as inactive in test [1], in test [2], in test [3], in test [5], in test [6] and in test [7]. In addition, the molecule was classed as inactive in test [8], in [9], in test [10], in [11], in test [12] and in [13]. The call in [14], in test [15], in test [16] and in test [17] was inactive. The AC50 in test [4] is 50 µM (active).
With `C[C@]12C=CC3=C4CCC(=O)C=C4CC[C@H]3[C@@H]1CC[C@@H]2O`, the result in test [1], in [5], in test [6], in [7], in test [19] and in [8] was inactive. In addition, the outcome in [9], in test [11], in [12], in [13], in [14] and in test [16] was inactive. Besides, the result in test [17] was inactive. The AC50 in [2] is 50 µM (active); in test [3], 20.3 µM (active); in test [18], 83 µM (active); in [10], 27.3 µM (active); in test [15], 24.4 µM (active).
Consider `Nc1ccc(N=Nc2ccccc2)cc1`, for which the AC50 is 28.8 µM (active) in [1]; 14.9 µM (active) in test [2]; 19.1 µM (active) in test [3]; 35.8 µM (active) in test [4]; 20.8 µM (active) in test [5]; 30.9 µM (active) in test [6]. Further, the AC50 was 18.4 µM (active) in test [7]; 29 µM (active) in test [8]; 13.8 µM (active) in [10]; 13.2 µM (active) in [11]; 13 µM (active) in [12]; 13.3 µM (active) in [13]. Moreover, the AC50 in test [14] is 14 µM (active); in test [17] it was 6.31 µM (active). Moreover, the molecule was called inactive in test [15] and in test [16].
Take `CC(C)N(Cc1ccccc1)C(=O)C(C)(C)C`: the result in [1], in test [2], in test [3], in [6], in test [18] and in test [20] was inactive. Moreover, the molecule was called inactive in test [7], in [9], in [10], in [12], in test [13] and in test [14]. For the same molecule, the result in test [15], in test [16] and in [17] was inactive. Besides, the AC50 in [4] and in [11] was 50 µM (active) throughout.
Take `[O-][Cl+]O`: the molecule was classed as inactive in test [1], in [2], in [3], in test [4], in test [5] and in test [6]. For the same molecule, the molecule was classed as inactive in test [7], in [8], in test [10], in [11], in test [12] and in test [13]. The molecule was classed as inactive in test [14], in test [15], in [16] and in test [17].

One may read the AC50 as the midpoint of the concentration-response curve, whichever way the signal moves.

Values taken from PubChem BioAssay (EPA / NIEHS).
